Rows were chosen to be rich in hits. Some 17% of all compounds tested hit in one or more screens of this group.
ATXN viability = reduces viability in counter-screen for ATXN expression inhibitors; AID 651635; Potency, µM (highest dose often 56.7 µM), usual class: cytotoxic; S2 cells (HEK-293 line with an ATXN2-luciferase reporter) viability, CellTiter-Fluor protease fluorescence, 24 h; hit rate 0.49% among 400,000; also: nearly all actives have a fitted effect of over 40% in size
DT40 TDP1 no CPT = qHTS for Inhibitors of human tyrosyl-DNA phosphodiesterase 1 (TDP1): qHTS in cells in absence of CPT | DT40 Tdp1-/- hTDP1 cells, no CPT, ATP luminescence, 48 h | hit rate 15% among 420,000 | Potency, µM (top dose mostly 46.2 µM), hits mostly inhibitors; also: nearly all actives have a fitted effect of over 55% in size
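Growth kinetics read by CellTiter-Glo luminescence after ≥48 hr at 37 °C. Cells: DT40 Tdp1-/- stably carrying human TDP1, 400 per well, compound exposure in the absence of CPT (DMSO vehicle).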
TDP1 cell CPT = growth inhibition of DT40 Tdp1-/-;hTDP1 cells with camptothecin (screen for TDP1 inhibitors); chicken DT40 Tdp1-/-;hTDP1 cells + 20 nM CPT, ATP luminescence, 48 h; Potency, µM (doses to about 46.2 µM), usual class: inhibitors; AID 686979; hit rate 12% among 420,000; also: nearly all actives have a fitted effect of over 55% in size
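Cell growth measured by CellTiter-Glo luminescence after a minimum 48 h, 37 C compound exposure with 20 nM CPT in Tdp1-knockout DT40 cells stably expressing hTDP1, seeded 400/well; qHTS titration format.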
TGFb SMAD3 inh = blocks TGF-b signaling; HepG2 CAGA-GFP TGF-b/SMAD3 reporter, GFP fluorescence, 18 h; TGF-beta stimulated, 500 pg/mL final; hit rate 1.2% among 410,000; AID 588855; Potency, µM (doses to about 46.1 µM), hits mostly inhibitors; also: nearly all actives have a fitted effect of over 65% in size
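Read-out: total well GFP (ex488/em500-530) summed from mean per-cell fluorescence. Cells: HEPG2 CAGA-GFP, 1% FBS DMEM, 18 h at 37 degrees C with 500 pg/mL final TGF-beta. Unstimulated wells served as the full-inhibition control; stimulated DMSO wells = 0%.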
ATXN2 expr inh = inhibitors of ATXN2 expression; HEK-293 ATXN2-luciferase reporter, luminescence, 24 h; hit rate 0.72% among 360,000; AID 1745845; Potency, µM (series often up to 57 µM), hits mostly inhibitors; also: nearly all actives have a fitted effect of over 55% in size
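ATXN2-luciferase reporter cells (luciferase flanked by upstream and downstream ATXN2 gene portions) were treated 24 h at 37 °C with compounds at up to 57 uM. SteadyGlo luminescence gave expression; GF-AFC fluorescence gave viability.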
HepG2 viability = counter-screen for TGF-b inhibitors: cytotoxicity in HepG2 cells | HepG2 CAGA-GFP viability, ATP luminescence, 18 h | Potency, µM (doses to about 46.1 µM), usual class: cytotoxic | hit rate 0.76% among 410,000 | AID 588856
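HepG2 CAGA-GFP cells (1000/well, DMEM with 1% FBS) received compound, then TGF-beta at 500 pg/mL final, and were incubated 18 hours at 37 degrees C. Viability was read by CellTiter-Glo luminescence. Media-only wells were set as complete cell-killing and DMSO as no toxicity.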
A number is an active result. Calls follow the shape of the dose curve; as a rule, active = well fitted curve in the direction sought with a large enough effect; inconclusive = small, poorly fitted or top-dose-only effect, or another doubt; inactive = no such curve, though single readings can be large; an effect the other way counts as inactive or inconclusive.

How did CCn1nc(C)c(CN2CCCC(CO)(Cc3ccccc3)C2)c1C (centres undefined) do in these assays?
ATXN viability: inactive; DT40 TDP1 no CPT: inconclusive; TDP1 cell CPT: inactive; TGFb SMAD3 inh: inactive; ATXN2 expr inh: inactive; HepG2 viability: inactive

How did O=[N+]([O-])c1ccc(C(O)CSC(=S)N2CCCCC2)cc1 (centres undefined) do in these assays?
ATXN viability: inactive; DT40 TDP1 no CPT: inconclusive; TDP1 cell CPT: inconclusive; TGFb SMAD3 inh: inactive; ATXN2 expr inh: inactive; HepG2 viability: inactive

How did COc1cccc(C(=O)Oc2cc3c4c(c2)C(C)=CC(C)(C)N4C(=O)C3=O)c1 do in these assays?
ATXN viability: inconclusive; DT40 TDP1 no CPT: 3.7µM; TDP1 cell CPT: 3.7µM; TGFb SMAD3 inh: inactive; ATXN2 expr inh: inactive; HepG2 viability: inactive

How did CCOC(=O)c1cc(S(=O)(=O)Nc2ccccc2)[nH]n1 do in these assays?
ATXN viability: inactive; DT40 TDP1 no CPT: inactive; TDP1 cell CPT: inactive; TGFb SMAD3 inh: inactive; ATXN2 expr inh: inactive; HepG2 viability: inactive

Results for COc1ccc(NC(=O)COc2ccc(/C=N/NC(=O)c3cccnc3)cc2OC)cc1 ?
ATXN viability: inactive; DT40 TDP1 no CPT: 23µM; TDP1 cell CPT: 18µM; TGFb SMAD3 inh: inactive; HepG2 viability: inactive

Results for O=C1N=C(N2CCCC2)CN1c1ccccc1 ?
ATXN viability: inactive; DT40 TDP1 no CPT: inactive; TDP1 cell CPT: inconclusive; TGFb SMAD3 inh: inactive; ATXN2 expr inh: inactive; HepG2 viability: inactive

What do the screens show for `CCc1ccc2oc(C(=O)N(Cc3ccc(N(C)C)cc3)Cc3ccco3)c(C)c2c1`?
DT40 TDP1 no CPT: 16µM; TDP1 cell CPT: 0.73µM; HepG2 viability: inactive

What do the screens show for `COC(=O)c1ccc(CN(Cc2ccc(OC)c(OC)c2)S(=O)(=O)c2ccc(F)c(C(=O)Nc3cc(C)ccc3C)c2)cc1`?
DT40 TDP1 no CPT: inconclusive; TDP1 cell CPT: inconclusive; TGFb SMAD3 inh: inactive; HepG2 viability: inactive

How did COc1ccc(N(C(=O)c2cccnc2)S(=O)(=O)c2ccc(Cl)cc2)cc1 do in these assays?
ATXN viability: inactive; DT40 TDP1 no CPT: inactive; TDP1 cell CPT: inconclusive; TGFb SMAD3 inh: inactive; ATXN2 expr inh: inactive; HepG2 viability: inactive

Results for COCC(C)NC(=O)CSc1nc2ccccc2n1CCc1ccccc1 (centres undefined) ?
ATXN viability: inactive; DT40 TDP1 no CPT: inconclusive; TDP1 cell CPT: inconclusive; TGFb SMAD3 inh: inactive; HepG2 viability: inactive

Results for COc1ccccc1NC(=O)C1=C(C)Nc2nc(SCc3ccccc3Cl)nn2C1c1ccncc1 (centres undefined) ?
ATXN viability: inactive; DT40 TDP1 no CPT: inactive; TDP1 cell CPT: inactive; TGFb SMAD3 inh: inconclusive; ATXN2 expr inh: inactive; HepG2 viability: inactive

What do the screens show for `COc1cc(/C=C/C(=O)OC(C)C(=O)c2ccccc2)cc(OC)c1OC` (centres undefined)?
ATXN viability: inactive; DT40 TDP1 no CPT: 14.6µM; TDP1 cell CPT: 20.6µM; TGFb SMAD3 inh: inactive; ATXN2 expr inh: inactive; HepG2 viability: inactive

How did CCOc1ccccc1C(=O)N1c2ccccc2Sc2ccccc21 do in these assays?
ATXN viability: inactive; DT40 TDP1 no CPT: 13µM; TDP1 cell CPT: 10µM; TGFb SMAD3 inh: inconclusive; ATXN2 expr inh: inactive; HepG2 viability: inactive

How did COc1ccccc1CCNC(C)CCc1ccc(O)cc1 (centres undefined) do in these assays?
ATXN viability: inactive; DT40 TDP1 no CPT: inactive; TDP1 cell CPT: inconclusive; TGFb SMAD3 inh: inactive; ATXN2 expr inh: inactive; HepG2 viability: inactive

Results for CC(=O)c1c(Cl)nc2ccc(Br)cc2c1-c1ccccc1 ?
ATXN viability: inconclusive; DT40 TDP1 no CPT: inconclusive; TDP1 cell CPT: inactive; TGFb SMAD3 inh: inconclusive; HepG2 viability: inactive

Results for NC(=O)CSc1nc2ccc(NC(=O)COc3ccccc3Cl)cc2s1 ?
ATXN viability: inconclusive; DT40 TDP1 no CPT: inconclusive; TDP1 cell CPT: inconclusive; TGFb SMAD3 inh: inactive; ATXN2 expr inh: inactive; HepG2 viability: inactive

Results for COc1cccc(N2CC(NC(=O)c3cccc(OC)c3OC)CC2=O)c1 (centres undefined) ?
DT40 TDP1 no CPT: inactive; TDP1 cell CPT: inactive; TGFb SMAD3 inh: inactive; HepG2 viability: inactive

Results for O=C(NCCCN1CCN(c2ccccc2F)CC1)C1CCN(S(=O)(=O)c2cccs2)CC1 ?
ATXN viability: inactive; DT40 TDP1 no CPT: inconclusive; TDP1 cell CPT: 12.6µM; TGFb SMAD3 inh: inactive; ATXN2 expr inh: inactive; HepG2 viability: inactive

What do the screens show for `Cc1ccc(-c2nnc(Nc3ccc(Br)cc3)c3ccccc23)cc1S(=O)(=O)NCC1CCCO1` (centres undefined)?
ATXN viability: inactive; DT40 TDP1 no CPT: 4.1µM; TDP1 cell CPT: 16µM; TGFb SMAD3 inh: inconclusive; ATXN2 expr inh: inactive; HepG2 viability: inactive

Results for COc1ccc(C2CC(=O)c3c([nH]c(C(=O)OC4CCCCCC4)c3C)C2)cc1OC (centres undefined) ?
ATXN viability: inactive; DT40 TDP1 no CPT: 4.6µM; TDP1 cell CPT: 3.7µM; TGFb SMAD3 inh: inactive; ATXN2 expr inh: inactive; HepG2 viability: inactive

What do the screens show for `Cc1ccc2oc(=O)n(CCCOc3ccccc3Cl)c2c1`?
DT40 TDP1 no CPT: inconclusive; TDP1 cell CPT: 21µM; TGFb SMAD3 inh: inconclusive; HepG2 viability: inactive

How did Cc1ccc(CNc2ccc(N3CCOCC3)cc2)s1 do in these assays?
ATXN viability: inactive; DT40 TDP1 no CPT: inactive; TDP1 cell CPT: inactive; TGFb SMAD3 inh: inactive; ATXN2 expr inh: inactive; HepG2 viability: inactive

Results for Brc1ccc(OCCOCCOc2cccc3cccnc23)cc1 ?
ATXN viability: inactive; DT40 TDP1 no CPT: 23µM; TDP1 cell CPT: inconclusive; TGFb SMAD3 inh: inconclusive; ATXN2 expr inh: inactive; HepG2 viability: inactive

How did COCc1cc(C)nc2sc3c(c12)NC(c1ccc(O)cc1)N(c1ccc(C)cc1)C3=O (centres undefined) do in these assays?
DT40 TDP1 no CPT: 18µM; TDP1 cell CPT: 18µM; TGFb SMAD3 inh: inconclusive; HepG2 viability: inactive

Results for O=C(Cc1ccc(NS(=O)(=O)c2ccc(F)cc2)cc1)NCc1cccnc1 ?
ATXN viability: inconclusive; DT40 TDP1 no CPT: inactive; TDP1 cell CPT: inactive; TGFb SMAD3 inh: inactive; ATXN2 expr inh: inactive; HepG2 viability: inactive
